Calls of active or inactive are those of the source. No stated cut-off is given here; in the data, active means fold change mostly below about -2 (no sharp cut-off); inactive means mostly above about -1.8.

The test is described as follows: modulation of TERT promoter-driven luciferase – cell-based, luciferase reporter, human, primary screen (AID 1259240). The note with it: A2780 TERT promoter luciferase reporter, 16 h; at 20 µM, fold versus average of vehicle-only wells. In general terms: A reporter such as luciferase makes a cellular process visible.
With `O=C(CSc1nnc2ccc3ccccc3n12)Nc1ccc2c(c1)OCCO2`, the fold change is 1.3 (inactive). `COC(=O)c1cccnc1-n1c(=O)c2cccnc2n(Cc2ccc(C#N)cc2)c1=O`: the fold change was -1.61 (inactive). For `CCCCN(C)C(=O)Cn1c(=O)oc2cc(S(=O)(=O)N3CC(C)CC(C)C3)ccc21` (stereo not given), the fold change is 1.08 (inactive).

Regarding `Cc1ccc2nc(NCc3ccc(F)cc3)c3nncn3c2c1`, the fold change is 1.08 (inactive).

Take `CCOc1ccc2c(c1)CN(Cc1ccc(Cl)cc1)CO2`: the fold change was -1.71 (inactive).

As for `Fc1ccc(-c2nnc3ccc(N4CCOCC4)nn23)cc1`, the fold change is 1.05 (inactive).

In the case of `COc1ccc(C2C=C(c3cccnc3)Nc3nc4ccccc4n32)cc1` (stereo not given), the result was inactive.

For `CC(C)CC(NS(=O)(=O)c1ccc2c(c1)oc(=O)n2C)C(=O)N1CCn2c1nc1ccccc12` (stereo not given), the fold change was -1.61 (inactive). Still for that read-out and setting: for `Clc1ccc2c(c1)C1CC(c3ccccc3)=NN1C(c1ccncc1)O2` (stereo not given) the value was -1.13 (inactive); for `C=CCN(C(=O)C1CCC(CNS(=O)(=O)c2cccc3nsnc23)CC1)C1CCCCC1` (stereo not given), -1.05 (inactive); for `Cc1cccc(C(=O)N2N=C(c3ccc(NS(C)(=O)=O)cc3)CC2c2ccco2)c1` (stereo not given), 1.31 (inactive). Still for that read-out and setting: as for `Cn1c(=O)oc2cc(S(=O)(=O)N3CCC(C(=O)NCC4COc5ccccc5O4)CC3)ccc21` (stereo not given), the figure is -1.13 (inactive); as for `CCOC(=O)C1=C(CS(=O)(=O)c2ccccc2)NC(=O)NC1c1cccc(Br)c1` (stereo not given), 1.6 (inactive). The same measure, in the same setting: as for `c1ccc(N2CCN(c3nc4ccccc4n4cnnc34)CC2)cc1`, the figure is 1.17 (inactive). With `O=C(O)Cn1c(O)c(C2=c3ccccc3=NC2=O)sc1=S`, the outcome was inactive.

Values taken from PubChem BioAssay AID1259240 (Keith Lab, Institute of Cancer Science, University of …, 2017).
